Where “and” joins values, the source holds several entries; their conditions need not be identical. Equal entries are not always repeated. Compounds without any hit were thinned out: in the full panel of roughly 83,000, 20% have a hit.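 Values shown are percent growth following 48 h exposure of cells in 96-well plates to a single concentration of compound; below 10 was considered active.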 Calls of active or inactive are those of the source.
test system: HL-60(TB) leukemia; assay: NCI-60 one-dose screen, 48 h (100 = growth as untreated, 0 = no growth, -100 = all killed); conditions: 10 µM unless noted

Row | Structure (SMILES) | growth
1 | O=C(Cc1ccccc1)Cc1ccccc1 | 99.2% (inactive)
2 | Cc1cc(Nc2ncnc3ccc(NC4=NC(C)(C)CO4)cc23)ccc1Oc1ccn2ncnc2c1 | 5.69% (active)
3 | Cc1ccccc1Cn1cnc2ccc(-c3cc(NC(=O)c4ccc(NC5CCN(C)CC5)cc4)n[nH]3)cc21 | 79.4% (inactive)
4 | CC(C)(C)CC(C)(C)c1ccc(OCCO)cc1 | 91.5% (inactive)
5 | COc1cc(Nc2ccnc3ccc(Br)cc23)cc(OC)c1OC | 24.8% (inactive)
6 | C=CCn1c(SCC(=O)Nc2ccc(C(=O)/C=C/c3cc(OC)c(OC)c(OC)c3)cc2)nnc1-c1cc(-c2ccc(S(C)(=O)=O)cc2)nc2ccccc12 | 69.8% (inactive)
7 | COc1ccc(C(=O)NC(=O)Nc2cc3c(cc2F)/C(=C/c2[nH]c(C)c(CCC(=O)O)c2C)C(=O)N3)c(F)c1 | 20.9% (inactive)
8 | COc1cc(/C=C/C(=O)C(C(=O)/C=C/c2ccc(OC(=O)CCNC34CC5CC(CC(C5)C3)C4)c(OC)c2)C(=O)CCNC23CC4CC(CC(C4)C2)C3)ccc1OC(=O)CCNC12CC3CC(CC(C3)C1)C2 (stereo not given) | -30.3% (active)
9 | CCCCCC(=O)OCCC1CCCCC1 | 109% (inactive)
10 | Nc1nc(SC/C=C/CCl)c2[nH]cnc2n1 | 97.8% (inactive) and 103% (inactive)
11 | NNC(=O)Nc1ccccc1 | 102% (inactive)
12 | CC(=O)Nc1ccc2c(c1)c(NC(C)=O)nn2C(=O)Nc1ccc(Cc2ccccc2)cc1 | 93.1% (inactive)
13 | O=Nc1ccc(Nc2ccccc2)cc1 | -1.72% (active)
14 | O=C(N/N=C/c1c(Cl)cccc1Cl)c1cccnc1Nc1cccc(C(F)(F)F)c1 | 28.1% (inactive)
15 | N/C(=C\C(=O)n1nc(-c2ccccc2)cc1N)c1ccccc1 | 1.71% (active)
16 | CC(=O)OC[C@]1(C)C=C2C(=O)[C@](C)(O)C3(CC3)C(C)=C2[C@H]1OC(C)=O | 96.4% (inactive)
17 | CCCCOC(=O)OCc1cc(=O)c(O)co1 | 95.2% (inactive)
18 | COc1ccc2nc(Cl)cc(C)c2c1 | 89.3% (inactive) and 9.88% (active)
19 | COc1ccc(/C(C#N)=C/c2ccccn2)cc1 | 91.8% (inactive) and 78.1% (inactive)
20 | O=C(Nc1cc(C(F)(F)F)cc(C(F)(F)F)c1)c1cc(Cl)ccc1O | -24.6% (active) and -49% (active)

Row | Structure (SMILES) | growth
21 | O=C(CCC(C(=O)c1ccccc1)c1ccccc1)c1ccccc1 (stereo not given) | 28.1% (inactive)
22 | O=C(/C=C/C=C/c1ccc2c(c1)OCO2)N1CCCCC1 | 100% (inactive) and 93.4% (inactive)
23 | COc1c(B(O)O)cccc1-c1nc2ccc3n[nH]c(F)c3c2c2c1CCCC2 | 20% (inactive)
24 | CCCC(=O)NC(c1ccc2c(c1)OCO2)c1ccc2cccnc2c1O (stereo not given) | -47.7% (active)
25 | CCCNC(=O)Oc1ccc(/C(=C(\C)c2ccccc2)c2ccc(OCCN3CCCCC3)cc2)cc1 | 63.1% (inactive)
26 | COc1ccc(S(=O)(=O)Nc2ccc(OCc3nnc(-c4ccc(Cl)cc4)o3)c(F)c2)cc1 | 51.2% (inactive)
27 | CN[C@@]12CC3(C=CC(=O)C=C3)O[C@]1(Cc1ccc(OC)cc1)N(C)C(=O)N2 | 0.452% (active)
28 | NCCCCCC(=O)O | 114% (inactive) and 92.6% (inactive) and 77.6% (inactive)
29 | Cc1cn(-c2cc(NC(=O)c3cncc(C#Cc4cnc(N)c5ncccc45)c3)cc(C(F)(F)F)c2)cn1 | 18.7% (inactive)
30 | O=C(O)C1(C(=O)O)CCC1.[NH2-].[NH2-].[Pt+2] | 103% (inactive) and 58.7% (inactive)
31 | C/C(=C(/c1ccc(Cl)cc1)c1ccc(OCCN2CCCC2)cc1)c1ccc(Cl)cc1 | 69.5% (inactive)
32 | COCCn1c(-c2csc(-c3cn(C)c4ccc(OC)cc34)n2)cc2cccnc21 | 55.8% (inactive)
33 | O=CN1CCCCC1 | 97% (inactive)
34 | COc1ccc(-c2[nH]nc(N)c2-c2cc(OC)c(OC)c(OC)c2)cc1 | -34.9% (active)
35 | Cc1cc(NCc2cc(Nc3ccnc4cc(Cl)ccc34)ccc2F)nc(N2CCN(c3ccccc3)CC2)n1 | -40.7% (active)
36 | O=C1CC23OC4ON=C(Br)C4C2C(O)c2ccccc2N13 (stereo not given) | 102% (inactive)
37 | COc1cc(-c2csc(NC(=O)Nc3ccc(Cl)cc3Cl)n2)cc(OC)c1OC | 17% (inactive)
38 | Cn1cccc1C(=O)C1C(c2cccc([N+](=O)[O-])c2)C2C3CCCCC3CN2C12C(=O)Nc1ccc(Cl)cc12 (stereo not given) | 17.8% (inactive)
39 | CNC(=O)Nc1ccc(-c2nc(N3CCOCC3)nc3c2cnn3C2CCOCC2)cc1 | 11.3% (inactive)
40 | Cc1cc2c(O)c(-c3cc(Cl)ccc3Cl)c3sc(=O)oc3c2cc1C | 64.1% (inactive)
